# According to the supplement of paper PMC10037445:
# The full ranking holds about 2,900 compounds; the median of “NF-kB SEAP reporter activity, fold change vs agonist alone” is about 0.99, and the highest 2% start at about 2.6. Many of the other results were omitted from the sample, so the highest values are more common in it than they were.
# Key:
# RAW-Dual [1] = experiment: NF-kB SEAP reporter activity, fold change vs agonist alone; cytotoxicity flag (confluency mask): not cytotoxic; higher = enhanced NF-kB activity
# Procedure, shortened: (§1)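 Supernatant from RAW-Dual macrophages was read after 20 hours for IRF by QuantiLuc luminescence and for NF-κB by QuantiBlue absorbance at 620 nm. The cells (50,000 cells/well in DMEM, 384-well plates, 37 °C, 5% CO2) had received 50 nL of library stock by pin tool and, 1 h later, a PRR agonist. Reporter activity is expressed relative to agonist-alone wells as fold change, and wells were flagged cytotoxic if IncuCyte confluency was under 70% of agonist controls in both mask sets.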
# RAW-Dual [2] = experiment: NF-kB SEAP reporter activity, fold change vs agonist alone; higher = enhanced NF-kB activity
# Procedure, shortened: as §1
# RAW-Dual [3] = experiment: NF-kB SEAP reporter activity, fold change vs agonist alone; cytotoxicity flag (confluency mask): cytotoxic (confluency <70% of control); higher = enhanced NF-kB activity
# Procedure, shortened: as §1
# [4] = agonist: ODN 1826 (TLR9) 0.5 ug/mL
# [5] = agonist: Pam2CSK4 (TLR2/6) 0.1 ug/mL
# [6] = agonist: Pam3CSK4 (TLR2/1) 0.1 ug/mL
# [7] = library stock concentration (final ~1000-fold dilution): 10 mM, cytotoxicity flag (confluency mask): not cytotoxic, agonist: Imiquimod (TLR7) […]
# [8] = library stock concentration (final ~1000-fold dilution): 10 mM, cytotoxicity flag (confluency mask): not cytotoxic, agonist: MPLA (TLR4) […]
# [9] = library stock concentration (final ~1000-fold dilution): 2 mM, cytotoxicity flag (confluency mask): not cytotoxic, agonist: Imiquimod (TLR7) […]
# [10] = library stock concentration (final ~1000-fold dilution): 2 mM, cytotoxicity flag (confluency mask): not cytotoxic, agonist: MPLA (TLR4) […]
# [11] = library stock concentration (final ~1000-fold dilution): 10 mM, cytotoxicity flag (confluency mask): cytotoxic (confluency <70% of control), agonist: Imiquimod (TLR7) […]
# [12] = library stock concentration (final ~1000-fold dilution): 10 mM, cytotoxicity flag (confluency mask): cytotoxic (confluency <70% of control), agonist: MPLA (TLR4) […]
smiles,measurement,setting,value
c1ccc(C(c2ccccc2)N2CCN(Cc3ccc4c(c3)OCO4)CC2)cc1 (library stock concentration (final ~1000-fold dilution): 10 mM),NF-kB SEAP reporter activity,RAW-Dual [1]; agonist: LPS (TLR4) 0.1 ug/mL,0.717
same,NF-kB SEAP reporter activity,RAW-Dual [1]; [4],0.728
same,NF-kB SEAP reporter activity,RAW-Dual [1]; [5],1.38
same,NF-kB SEAP reporter activity,RAW-Dual [1]; [6],0.699
c1ccc(C(c2ccccc2)N2CCN(Cc3ccc4c(c3)OCO4)CC2)cc1,NF-kB SEAP reporter activity,RAW-Dual [2]; [7],1.19
same,NF-kB SEAP reporter activity,RAW-Dual [2]; [8],0.686
O=c1ncnc2[nH][nH]cc1-2,NF-kB SEAP reporter activity,RAW-Dual [2]; [7],0.925
same,NF-kB SEAP reporter activity,RAW-Dual [2]; [8],1.08
O=c1ncnc2[nH][nH]cc1-2 (library stock concentration (final ~1000-fold dilution): 10 mM),NF-kB SEAP reporter activity,RAW-Dual [1]; agonist: LPS (TLR4) 0.1 ug/mL,0.941
same,NF-kB SEAP reporter activity,RAW-Dual [1]; [4],1.03
same,NF-kB SEAP reporter activity,RAW-Dual [1]; [5],1.06
same,NF-kB SEAP reporter activity,RAW-Dual [1]; [6],1.16
C=C(C)C1CCC2(C)CCC3(C)C(CCC4C5(C)CCC(O)C(C)(C)C5CCC43C)C12 (centres undefined) (library stock concentration (final ~1000-fold dilution): 2 mM),NF-kB SEAP reporter activity,RAW-Dual [1]; agonist: LPS (TLR4) 0.1 ug/mL,1.25
same,NF-kB SEAP reporter activity,RAW-Dual [1]; [4],0.949
same,NF-kB SEAP reporter activity,RAW-Dual [1]; [5],1.06
same,NF-kB SEAP reporter activity,RAW-Dual [1]; [6],0.917
C=C(C)C1CCC2(C)CCC3(C)C(CCC4C5(C)CCC(O)C(C)(C)C5CCC43C)C12 (centres undefined),NF-kB SEAP reporter activity,RAW-Dual [2]; [9],1
same,NF-kB SEAP reporter activity,RAW-Dual [2]; [10],1.05
CC(C)COCC(CN(Cc1ccccc1)c1ccccc1)N1CCCC1.Cl.O (centres undefined),NF-kB SEAP reporter activity,RAW-Dual [2]; [11],0.745
same,NF-kB SEAP reporter activity,RAW-Dual [2]; [12],1.24
CC(C)COCC(CN(Cc1ccccc1)c1ccccc1)N1CCCC1.Cl.O (centres undefined) (library stock concentration (final ~1000-fold dilution): 10 mM),NF-kB SEAP reporter activity,RAW-Dual [3]; agonist: LPS (TLR4) 0.1 ug/mL,0.71
same,NF-kB SEAP reporter activity,RAW-Dual [3]; [4],1.2
same,NF-kB SEAP reporter activity,RAW-Dual [3]; [5],0.673
same,NF-kB SEAP reporter activity,RAW-Dual [3]; [6],1.09
CC(Oc1ccc2[nH]nc(/C=C/c3cnn(CCO)c3)c2c1)c1c(Cl)cncc1Cl (centres undefined),NF-kB SEAP reporter activity,RAW-Dual [2]; [11],0.251
same,NF-kB SEAP reporter activity,RAW-Dual [2]; [12],0.215
CC(Oc1ccc2[nH]nc(/C=C/c3cnn(CCO)c3)c2c1)c1c(Cl)cncc1Cl (centres undefined) (library stock concentration (final ~1000-fold dilution): 10 mM),NF-kB SEAP reporter activity,RAW-Dual [3]; agonist: LPS (TLR4) 0.1 ug/mL,0.225
same,NF-kB SEAP reporter activity,RAW-Dual [3]; [4],0.187
same,NF-kB SEAP reporter activity,RAW-Dual [3]; [5],0.0607
same,NF-kB SEAP reporter activity,RAW-Dual [3]; [6],0.139
CC1(c2nc3c(C(N)=O)cccc3[nH]2)CCCN1 (centres undefined),NF-kB SEAP reporter activity,RAW-Dual [2]; [7],1.05
same,NF-kB SEAP reporter activity,RAW-Dual [2]; [8],0.99
CC1(c2nc3c(C(N)=O)cccc3[nH]2)CCCN1 (centres undefined) (library stock concentration (final ~1000-fold dilution): 10 mM),NF-kB SEAP reporter activity,RAW-Dual [1]; agonist: LPS (TLR4) 0.1 ug/mL,1.14
same,NF-kB SEAP reporter activity,RAW-Dual [1]; [4],0.972
same,NF-kB SEAP reporter activity,RAW-Dual [1]; [5],0.955
same,NF-kB SEAP reporter activity,RAW-Dual [1]; [6],0.991
C=CC(=O)Nc1cc(Nc2nccc(-n3cc(CN(C)C)c(-c4ccccc4)n3)n2)c(OC)cc1N1CCOCC1,NF-kB SEAP reporter activity,RAW-Dual [2]; [9],1.12
same,NF-kB SEAP reporter activity,RAW-Dual [2]; [10],1.02
C=CC(=O)Nc1cc(Nc2nccc(-n3cc(CN(C)C)c(-c4ccccc4)n3)n2)c(OC)cc1N1CCOCC1 (library stock concentration (final ~1000-fold dilution): 2 mM),NF-kB SEAP reporter activity,RAW-Dual [1]; agonist: LPS (TLR4) 0.1 ug/mL,1.37
same,NF-kB SEAP reporter activity,RAW-Dual [1]; [4],0.945
same,NF-kB SEAP reporter activity,RAW-Dual [1]; [5],0.927
same,NF-kB SEAP reporter activity,RAW-Dual [1]; [6],1.01
Cc1ccc(Sc2cncc3sc(C(N)=O)cc23)cc1,NF-kB SEAP reporter activity,RAW-Dual [2]; [7],2.48
same,NF-kB SEAP reporter activity,RAW-Dual [2]; [8],1.93
Cc1ccc(Sc2cncc3sc(C(N)=O)cc23)cc1 (library stock concentration (final ~1000-fold dilution): 10 mM),NF-kB SEAP reporter activity,RAW-Dual [1]; agonist: LPS (TLR4) 0.1 ug/mL,2.89
same,NF-kB SEAP reporter activity,RAW-Dual [1]; [4],2.2
same,NF-kB SEAP reporter activity,RAW-Dual [1]; [5],1.62
same,NF-kB SEAP reporter activity,RAW-Dual [1]; [6],3.34
O=C(CCCCCCCC(=O)NCCO)NCCO (library stock concentration (final ~1000-fold dilution): 10 mM),NF-kB SEAP reporter activity,RAW-Dual [1]; agonist: LPS (TLR4) 0.1 ug/mL,1.2
same,NF-kB SEAP reporter activity,RAW-Dual [1]; [4],0.998
same,NF-kB SEAP reporter activity,RAW-Dual [1]; [5],0.991
same,NF-kB SEAP reporter activity,RAW-Dual [1]; [6],0.856
CCCC(=O)Nc1cccc(NC(=O)c2ccccc2Br)c1,NF-kB SEAP reporter activity,RAW-Dual [2]; [7],1.06
same,NF-kB SEAP reporter activity,RAW-Dual [2]; [8],0.952
O=C(CCCCCCC(=O)NO)NO,NF-kB SEAP reporter activity,RAW-Dual [2]; [7],2.03
same,NF-kB SEAP reporter activity,RAW-Dual [2]; [8],2.57
O=C(CCCCCCC(=O)NO)NO (library stock concentration (final ~1000-fold dilution): 10 mM),NF-kB SEAP reporter activity,RAW-Dual [1]; agonist: LPS (TLR4) 0.1 ug/mL,3.77
same,NF-kB SEAP reporter activity,RAW-Dual [1]; [4],1.62
same,NF-kB SEAP reporter activity,RAW-Dual [1]; [5],0.78
same,NF-kB SEAP reporter activity,RAW-Dual [1]; [6],1.21
CCCCCCCCCCCCCCCCCC(=O)O,NF-kB SEAP reporter activity,RAW-Dual [2]; [7],0.96
same,NF-kB SEAP reporter activity,RAW-Dual [2]; [8],1.05
O=C(CCCCCCC(=O)Nc1ccccc1)NO,NF-kB SEAP reporter activity,RAW-Dual [2]; [11],2.38
same,NF-kB SEAP reporter activity,RAW-Dual [2]; [12],2.6
CCc1ccc(NC(=O)Nc2ccccc2)cc1 (library stock concentration (final ~1000-fold dilution): 10 mM),NF-kB SEAP reporter activity,RAW-Dual [1]; agonist: LPS (TLR4) 0.1 ug/mL,1.12
same,NF-kB SEAP reporter activity,RAW-Dual [1]; [4],0.823
same,NF-kB SEAP reporter activity,RAW-Dual [1]; [5],0.702
same,NF-kB SEAP reporter activity,RAW-Dual [1]; [6],0.652
CCc1ccc(NC(=O)Nc2ccccc2)cc1,NF-kB SEAP reporter activity,RAW-Dual [2]; [7],0.892
same,NF-kB SEAP reporter activity,RAW-Dual [2]; [8],1.01
O=C(CCCCCCCC(=O)NCCO)NCCO,NF-kB SEAP reporter activity,RAW-Dual [2]; [7],0.913
same,NF-kB SEAP reporter activity,RAW-Dual [2]; [8],1.03
CCCC(=O)Nc1cccc(NC(=O)c2ccccc2Br)c1 (library stock concentration (final ~1000-fold dilution): 10 mM),NF-kB SEAP reporter activity,RAW-Dual [1]; agonist: LPS (TLR4) 0.1 ug/mL,0.939
same,NF-kB SEAP reporter activity,RAW-Dual [1]; [4],0.996
same,NF-kB SEAP reporter activity,RAW-Dual [1]; [5],0.966
same,NF-kB SEAP reporter activity,RAW-Dual [1]; [6],1.15
O=C(CCCCCCC(=O)Nc1ccccc1)NO (library stock concentration (final ~1000-fold dilution): 10 mM),NF-kB SEAP reporter activity,RAW-Dual [3]; agonist: LPS (TLR4) 0.1 ug/mL,6.47
same,NF-kB SEAP reporter activity,RAW-Dual [3]; [4],2.34
same,NF-kB SEAP reporter activity,RAW-Dual [3]; [5],0.808
same,NF-kB SEAP reporter activity,RAW-Dual [3]; [6],1.86
CCCCCCCCCCCCCCCCCC(=O)O (library stock concentration (final ~1000-fold dilution): 10 mM),NF-kB SEAP reporter activity,RAW-Dual [1]; agonist: LPS (TLR4) 0.1 ug/mL,0.849
same,NF-kB SEAP reporter activity,RAW-Dual [1]; [4],1.02
same,NF-kB SEAP reporter activity,RAW-Dual [1]; [5],0.95
same,NF-kB SEAP reporter activity,RAW-Dual [1]; [6],1.17
